# The supplement of paper PMC3545927
# The other results are listed elsewhere or left out. The hit rate among all sequences tested is not known here.
# Molecular target: furin, P09958
# Experiment: furin cleavage Z-score vs untreated control; higher = more cleavage, active = 3.5 or more, inactive = 1 or less, 8 variable residues between constant flanks
# How it was run: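 Read counts from sequencing released DNA gave abundance for each bead-bound 8-mer peptide–cDNA fusion cut by purified furin over 7.5, 15 or 30 min. The cleavage Z-score compares log counts with furin-free reactions after lowess adjustment and median absolute deviation scaling.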
# 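Also: purified furin at 1:10 enzyme:substrate in 50 mM HEPES pH 7.5.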
# furin, P09958, sequence (P09958 whole entry): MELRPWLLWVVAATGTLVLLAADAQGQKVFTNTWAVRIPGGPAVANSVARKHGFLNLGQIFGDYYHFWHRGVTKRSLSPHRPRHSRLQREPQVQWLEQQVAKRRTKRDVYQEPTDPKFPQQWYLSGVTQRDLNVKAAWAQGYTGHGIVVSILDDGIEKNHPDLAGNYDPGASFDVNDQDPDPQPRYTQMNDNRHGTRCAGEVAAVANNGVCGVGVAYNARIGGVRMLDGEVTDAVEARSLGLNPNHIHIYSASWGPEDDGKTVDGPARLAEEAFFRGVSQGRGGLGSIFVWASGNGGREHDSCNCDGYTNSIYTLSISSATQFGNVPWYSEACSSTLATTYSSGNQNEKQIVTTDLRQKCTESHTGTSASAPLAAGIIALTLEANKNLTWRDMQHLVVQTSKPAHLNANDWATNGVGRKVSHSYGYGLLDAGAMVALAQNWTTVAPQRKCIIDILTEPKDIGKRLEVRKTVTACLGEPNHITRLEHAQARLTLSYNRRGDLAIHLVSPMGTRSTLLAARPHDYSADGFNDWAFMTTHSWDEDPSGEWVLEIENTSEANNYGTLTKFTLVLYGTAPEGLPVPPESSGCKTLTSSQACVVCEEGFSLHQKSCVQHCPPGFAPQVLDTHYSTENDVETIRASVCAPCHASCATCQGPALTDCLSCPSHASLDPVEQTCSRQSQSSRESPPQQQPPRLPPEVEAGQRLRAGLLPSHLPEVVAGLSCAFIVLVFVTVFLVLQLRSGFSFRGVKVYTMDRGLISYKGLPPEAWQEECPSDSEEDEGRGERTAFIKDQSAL
Sequence,furin cleavage Z-score (7.5 min),furin cleavage Z-score (15 min),furin cleavage Z-score (30 min)
CASVFLVGQLAGNASASA [HC302],-1.01 (inactive),0.196 (inactive),-1.15 (inactive)
CAGDEVDGAGAGNASASA [CS5],-1.72 (inactive),-1.16 (inactive),-2.65 (inactive)
CATTTSSEPAAGNASASA [HC1343],0.91 (inactive),0.314 (inactive),0.501 (inactive)
CAVVLCSMSYAGNASASA [HC2025],-0.0785 (inactive),0.317 (inactive),-1.45 (inactive)
CAGSGKSTKVAGNASASA [HC777],-0.846 (inactive),-1.25 (inactive),-0.383 (inactive)
CATYGKFLADAGNASASA [HC808],-0.371 (inactive),0.314 (inactive),-0.318 (inactive)
CAKLPLAVMGAGNASASA [HC1461],-1.04 (inactive),0.392 (inactive),-1.13 (inactive)
CAKLGVPPLRAGNASASA [HC1616],-0.0832 (inactive),-1.53 (inactive),0.294 (inactive)
CAQKKRSAQYAGNASASA [FS-2878],0.0672 (inactive),0.984 (inactive),2.02
CARKKRSAQNAGNASASA [FS-2036],11.7 (active),14 (active),8.93 (active)
CARKKRISANAGNASASA [FS-1827],0.255 (inactive),0.21 (inactive),-0.0863 (inactive)
CARTGRQVLGAGNASASA [FS-3104],0.169 (inactive),-0.821 (inactive),-1.11 (inactive)
CAIHARFRRGAGNASASA [FS-250],11.1 (active),12.1 (active),9.69 (active)
CALTARFRRGAGNASASA [FS-1374],10.8 (active),12 (active),9.56 (active)
CARTDRCRRGAGNASASA [FS-1483],7.57 (active),8.52 (active),8.04 (active)
CATREAFRRGAGNASASA [FS-883],-0.796 (inactive),-0.878 (inactive),-1.14 (inactive)
CAAYDIIICDAGNASASA [HC815],-1.2 (inactive),-0.574 (inactive),-0.848 (inactive)
CAVVGVVCAAAGNASASA [HC1107],0.556 (inactive),-0.0757 (inactive),-0.152 (inactive)
CAVQGLLRFCAGNASASA [HC618],-0.0765 (inactive),0.463 (inactive),-0.436 (inactive)
CALARRSRRGAGNASASA [FS-816],7.83 (active),7.63 (active),6.48 (active)
CAPANRSRRGAGNASASA [FS-67],10.1 (active),11.8 (active),9.38 (active)
CAIIKRSRRGAGNASASA [FS-1344],6.89 (active),7.38 (active),7.28 (active)

Sequence,furin cleavage Z-score (7.5 min),furin cleavage Z-score (15 min),furin cleavage Z-score (30 min)
CAGVPRSFRGAGNASASA [TR2],0.299 (inactive),-0.905 (inactive),-1.74 (inactive)
CALASRRYRGAGNASASA [FS-547],-0.863 (inactive),-0.493 (inactive),-0.101 (inactive)
CAIRKRDRRGAGNASASA [FS-1016],12 (active),13.2 (active),9.35 (active)
CAPFVSCQRGAGNASASA [HC1164],0.755 (inactive),0.834 (inactive),-0.509 (inactive)
CAIIKRSAWEAGNASASA [FS-2408],-0.767 (inactive),-0.224 (inactive),-0.00284 (inactive)
CAMEEKSQHLAGNASASA [HC11],0.661 (inactive),-0.101 (inactive),0.52 (inactive)
CATTPQSGSWAGNASASA [HC59],-0.528 (inactive),-0.454 (inactive),-0.569 (inactive)
CAGFTKVCGAAGNASASA [HC440],0.851 (inactive),0.701 (inactive),-1.33 (inactive)
CANSSIVYEAAGNASASA [HC265],0.639 (inactive),-1.3 (inactive),-0.329 (inactive)
CAEVVTSGWVAGNASASA [HC2216],0.374 (inactive),-0.391 (inactive),-0.0659 (inactive)
CAGTPCSGSWAGNASASA [HC1836],-0.934 (inactive),-0.454 (inactive),-1.18 (inactive)
CAGRGRERRWAGNASASA [FS-333],6.35 (active),9.27 (active),8.33 (active)
CAGRERMAREAGNASASA [FS-332],5.27 (active),6.35 (active),5.57 (active)
CARVDRDVAPAGNASASA [FS-2616],0.776 (inactive),-0.0435 (inactive),0.369 (inactive)
CAPQARVAIKAGNASASA [HC1494],0.98 (inactive),-0.346 (inactive),1.74
CADFERKAREAGNASASA [FS-222],0.924 (inactive),0.123 (inactive),0.387 (inactive)
CARVARHAAPAGNASASA [FS-2193],7.61 (active),8.49 (active),8.42 (active)
CAGRGRGGGGAGNASASA [NG4],0.497 (inactive),-0.137 (inactive),0.673 (inactive)
CAGREILLGPAGNASASA [HC664],-0.781 (inactive),-0.532 (inactive),0.339 (inactive)
CARQAEVIAPAGNASASA [HC1031],0.765 (inactive),1.4,-0.146 (inactive)
CARVARVRGGAGNASASA [FS-1938],-0.221 (inactive),-0.337 (inactive),-1.51 (inactive)
CARVARVAREAGNASASA [FS-1799],7.74 (active),5.71 (active),5.82 (active)
